Hit rate of the full screen: of about 5,500 compounds, about 2,000 (36%) were called active. About 18% were inconclusive and are not listed. Rule as the data show it: active = normalized growth mostly below about 0.91 (no sharp cut-off); inconclusive = no clear call, values can overlap the other calls; inactive = mostly above about 0.92. This is one part of the list.
Test: chemical genetic growth profiling, strain panel (AID 1159580);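 also: tested at 20 µM; growth read once vehicle control cultures reached saturation at 30 °C; 1 = growth at the plate median or of vehicle wells; lower values mean less growth of the strain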
Settings: S. cerevisiae deletion strains, growth OD

Measured: normalized growth

CCC1(O)CC(OC2CC(N(C)C)C(OC3CC(O)C(OC4CCC(=O)C(C)O4)C(C)O3)C(C)O2)c2c(cc3c(c2O)C(=O)c2c(O)cccc2C3=O)C1C(=O)OC (stereo not drawn)
active: locus YML032C, strain rad52, hits give low values 0.893
inactive: locus YAL013W, strain DEP1, hits give low values 0.986 | locus YBR021W, strain FUR4, hits give low values 1.07 | locus YBR229C, strain ROT2, hits give low values 1 | locus YCL029C, strain bik1, hits give low values 1 | locus YDL035C, strain GPR1, hits give low values 0.978 | locus YDL074C, strain BRE1, hits give low values 0.998 | locus YDL101C, strain DUN1, hits give low values 0.992 | locus YDL134C, strain PPH21, hits give low values 1.01 | locus YDL185W, strain tfp1, hits give low values 1.01 | locus YDL192W, strain arf1, hits give low values 1.01 | locus YDR101C, strain arx1, hits give low values 1.01 | locus YDR150W, strain NUM1, hits give low values 1 | locus YDR162C, strain NBP2, hits give low values 0.981 | locus YDR318W, strain mcm21, hits give low values 1.01 | locus YDR388W, hits give low values 1.01 | locus YDR502C, strain sam2, hits give low values 1 | locus YEL061C, strain CIN8, hits give low values 1.01 | locus YER110C, hits give low values 1.01 | locus YER155C, strain BEM2, hits give low values 1.01 | locus YER167W, strain BCK2, hits give low values 1.01 | locus YGL078C, strain dbp3, hits give low values 1.01 | locus YGL086W, strain mad1, hits give low values 0.992 | locus YGL248W, strain PDE1, hits give low values 0.981 | locus YGR135W, strain pre9, hits give low values 1.01 | locus YGR229C, strain SMI1, hits give low values 0.96 | locus YGR252W, strain gcn5, hits give low values 1.03 | locus YHR030C, strain SLT2, hits give low values 1 | locus YHR079C, strain IRE1 (second series), hits give low values 1.01 | locus YHR094C, strain hxt1, hits give low values 1.01 | locus YHR129C, strain ARP1, hits give low values 0.995 | locus YHR200W, strain rpn10, hits give low values 1.01 | locus YIL066C, strain RNR3, hits give low values 1 | locus YIL073C, strain SPO22, hits give low values 1.04 | locus YIL125W, strain kgd1, hits give low values 1 | locus YIR030C, strain dcg1, hits give low values 1.01 | locus YJL095W, strain BCK1, hits give low values 0.983 | locus YJL134W, strain LCB3, hits give low values 1.01 | locus YJL168C, strain set2, hits give low values 1.01 | locus YJL187C, strain SWE1 (second series), hits give low values 0.998 | locus YJR043C, strain POL32, hits give low values 0.986 | locus YJR075W, strain HOC1, hits give low values 0.975 | locus YKL009W, strain mrt4, hits give low values 1.01 | locus YKL068W, hits give low values 1 | locus YKL085W, strain MDH1 (second series), hits give low values 0.993 | locus YKL085W, strain MDH1, hits give low values 0.993 | locus YKR001C, strain vps1, hits give low values 1.01 | locus YLR039C, strain RIC1, hits give low values 0.981 | locus YLR058C, strain SHM2, hits give low values 1 | locus YLR102C, strain apc9, hits give low values 1.01 | locus YLR262C, strain YPT6, hits give low values 0.958 | locus YLR268W, strain sec22, hits give low values 0.98 | locus YLR330W, strain CHS5, hits give low values 1 | locus YLR342W, strain FKS1 (second series), hits give low values 0.976 | locus YLR371W, strain rom2, hits give low values 1.01 | locus YLR418C, strain cdc73, hits give low values 1.01 | locus YML016C, strain PPZ1, hits give low values 0.997 | locus YML124C, strain tub3, hits give low values 0.999 | locus YMR078C, strain ctf18, hits give low values 1.01 | locus YMR223W, strain ubp8, hits give low values 1 | locus YMR263W, strain SAP30, hits give low values 0.998 | locus YMR307W, strain GAS1, hits give low values 0.601 | locus YNL067W, strain RPL9B, hits give low values 0.992 | locus YNL233W, strain BNI4, hits give low values 0.997 | locus YNL250W, strain rad50, hits give low values 0.999 | locus YNL271C, strain bni1, hits give low values 1 | locus YNL298W, strain CLA4, hits give low values 1.02 | locus YNL307C, strain MCK1, hits give low values 1.01 | locus YNR052C, strain pop2, hits give low values 0.996 | locus YOL006C, strain TOP1, hits give low values 0.812 | locus YOL012C, strain htz1 0.589 | locus YOL147C, strain pex11, hits give low values 1.01 | locus YOR061W, strain CKA2, hits give low values 1 | locus YOR069W, strain VPS5, hits give low values 1 | locus YOR136W, strain idh2, hits give low values 1 | locus YOR144C, strain elg1, hits give low values 1 | locus YOR184W, strain ser1, hits give low values 0.982 | locus YOR316C, strain cot1, hits give low values 1.01 | locus YPR119W, strain clb2, hits give low values 1.02 | locus YPR141C, strain kar3, hits give low values 0.986 | locus YPR163C, strain tif3, hits give low values 1.02 | locus YPR167C, strain met16, hits give low values 1 | strain wtn01, hits give low values 0.983

From PubChem BioAssay AID1159580 (chemical genetic matrix, 2015)
